How the values were obtained:
Conditions in all cases: concentration: 1 μM, replicates: in singlicate; n = 1
PCTK2 = tested on: T1, PCTK2
T1 construct: gene CDK17

PCTK3 = tested on: T2, PCTK3
T2 construct: gene CDK18

PDGFRA = tested on: PDGFRA
PDGFRB = tested on: PDGFRB
PDPK1 = tested on: PDPK1
PFTAIRE2 = tested on: PFTAIRE2
PFTK1 = tested on: T3, PFTK1
T3 construct: gene CDK14

PHKG1 = tested on: PHKG1
PHKG2 = tested on: PHKG2
PIK3C2B = tested on: PIK3C2B
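Further: KINOMEscan kinase panel screen.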

| SMILES | %Inh (PCTK2) [%] | %Inh (PCTK3) [%] | %Inh (PDGFRA) [%] | %Inh (PDGFRB) [%] | %Inh (PDPK1) [%] | %Inh (PFTAIRE2) [%] | %Inh (PFTK1) [%] | %Inh (PHKG1) [%] | %Inh (PHKG2) [%] | %Inh (PIK3C2B) [%] |
| --- | --- | --- | --- | --- | --- | --- | --- | --- | --- | --- |
| NCCC(NC(=O)c1cc(Br)c(-c2ccnc3[nH]ccc23)s1)c1ccccc1.O=C(O)C(F)(F)F.O=C(O)C(F)(F)F (stereo not drawn) [GSK1307810] | 16 | 0 | 25 | 53 | 28 | 8 | 0 | 24 | 12 | 0 |
| COc1cccc2c(-c3ccncc3)c(-c3ccc(F)cc3)nn12 [GW468513] | 11 | 0 | 0 | 21 | 10 | 5 | 0 | 18 | 0 | 0 |
| CN(C)c1ncnc2nc[nH]c12 [SKF-31736] | 0 | 0 | 0 | 0 | 0 | 0 | 5 | 0 | 0 | 11 |
| Cc1ccccc1CC(=O)N1CCc2cc(-c3cn(C)c4ncnc(N)c34)ccc21 [GSK2603346] | 0 | 3 | 64 | 99.4 | 67 | 5 | 3 | 0 | 0 | 77 |
| CC(=O)Nc1cn2nc(Oc3cccc(NC(=O)c4cccc(C(F)(F)F)c4)c3)ccc2n1 | 0 | 6 | 99.6 | 100 | 9 | 0 | 3 | 31 | 0 | 0 |
| Cc1ccc(O)cc1Nc1ccnc2cc(-c3ccc(CN4CCCCC4)o3)ccc12 [GW557777] | 0 | 8 | 95.3 | 99.7 | 0 | 0 | 15 | 9 | 7 | 0 |
| CN(C)CCNS(=O)(=O)c1ccc(-c2ccnc3[nH]ccc23)cc1 [GSK977620] | 0 | 0 | 0 | 54 | 0 | 6 | 0 | 25 | 7 | 0 |
| CN(c1ccc2c(c1)nc(NCc1ccccc1)n2C)c1ccnc(Nc2ccc(CS(C)(=O)=O)cc2)n1.Cl [GW811603] | 0 | 0 | 99.8 | 100 | 0 | 38 | 0 | 8 | 0 | 0 |
| CN(c1ccc(NC(=O)N2CCN(CCCN3CCOCC3)CC2)cc1)c1ccnc(Nc2ccc(CS(C)(=O)=O)cc2)n1.Cl [GW830899] | 10 | 0 | 73 | 99.4 | 2 | 14 | 0 | 40 | 0 | 0 |
| c1ccc(Oc2ccc(Nc3ccnc4cc(-c5ccc(CN6CCCCC6)o5)ccc34)cc2)nc1 [GW567143] | 0 | 11 | 82 | 98.6 | 0 | 7 | 9 | 5 | 0 | 0 |
| COc1ccc(NC(=O)c2ccoc2)cc1-c1ccc(C(=O)NCC2CC2)cc1 [GW810437] | 9 | 0 | 21 | 4 | 0 | 13 | 47 | 0 | 0 | 14 |
| COc1ccc(C)c(Nc2ccnc(Nc3ccc(-c4cnc[nH]4)cc3)n2)c1.Cl [GW784041] | 10 | 2 | 0 | 76 | 0 | 0 | 0 | 0 | 8 | 0 |
| COc1cccc(-c2nc(-c3ccccc3)[nH]c2-c2ccncc2)c1 [SB-610250] | 0 | 14 | 0 | 0 | 0 | 14 | 16 | 0 | 0 | 0 |
| Cc1ccc(O)cc1Nc1ccnc2ccc(C(C)(C)C)cc12 [GW856805] | 14 | 5 | 64 | 62 | 52 | 12 | 21 | 24 | 0 | 23 |
| COc1cccc(NC(=O)NCCNc2ccnc(Nc3ccc(F)cc3)n2)c1 [GSK1379879] | 0 | 0 | 0 | 53 | 0 | 6 | 18 | 0 | 0 | 0 |
| CC(C)c1nc(-c2cccc(NS(=O)(=O)c3c(F)cccc3F)c2)c(-c2ccnc(Nc3ccc(N4CCOCC4)nc3)n2)s1.Cl [GSK1723980] | 100 | 100 | 88 | 100 | 0 | 69 | 82 | 0 | 0 | 7 |
| CSc1ccc(NC2=C(c3ccc(Cl)cc3)C(=O)NC2=O)cc1 [SB-317658] | 0 | 0 | 3 | 31 | 17 | 4 | 8 | 0 | 0 | 0 |

| SMILES | %Inh (PCTK2) [%] | %Inh (PCTK3) [%] | %Inh (PDGFRA) [%] | %Inh (PDGFRB) [%] | %Inh (PDPK1) [%] | %Inh (PFTAIRE2) [%] | %Inh (PFTK1) [%] | %Inh (PHKG1) [%] | %Inh (PHKG2) [%] | %Inh (PIK3C2B) [%] |
| --- | --- | --- | --- | --- | --- | --- | --- | --- | --- | --- |
| COc1cccc(C2=C(Nc3cccc(O)c3)C(=O)NC2=O)c1 [SB-390771] | 0 | 6 | 0 | 20 | 0 | 14 | 22 | 0 | 0 | 0 |
| O=C(O)C(F)(F)F.O=c1[nH]ccc2nc(N[C@@H]3CCNC3)nc(Nc3ccc4c(c3)S(=O)(=O)CC4)c12 [GSK2181306] | 71 | 38 | 94.1 | 99.6 | 93.5 | 14 | 14 | 96.9 | 93.7 | 12 |
| O=C(Nc1n[nH]c2cc(-c3cccs3)ccc12)C1CC1 [SB-731284] | 33 | 38 | 73 | 83 | 0 | 0 | 33 | 0 | 17 | 7 |
| CC(C)c1nc(-c2ccc(F)c(NS(=O)(=O)c3c(F)cccc3F)c2)c(-c2ccnc(Nc3ccc(N4CCOCC4)nc3)n2)s1 [GSK1804250] | 94.9 | 76 | 88 | 99.6 | 11 | 11 | 71 | 0 | 9 | 17 |
| O=C(Nc1n[nH]c2nc(-c3ccccc3O)ccc12)C1CC1 [SB-711880] | 5 | 15 | 0 | 0 | 0 | 5 | 0 | 17 | 100 | 14 |
| Cc1cccc(Nc2nc(N[C@H]3CCCC[C@H]3N)ncc2C(N)=O)c1.Cl [GSK986310] | 17 | 24 | 12 | 80 | 3 | 24 | 29 | 33 | 44 | 0 |
| COC(=O)Nc1nc2cc(Oc3ccc(NC(=O)Nc4cccc(SC)c4)cc3)ccc2[nH]1.Cl [GW697999] | 6 | 26 | 99.4 | 100 | 0 | 15 | 20 | 3 | 34 | 0 |
| CCNc1nccc(-c2c(-c3ccc(F)cc3)ncn2C2CCN(C)CC2)n1 | 0 | 0 | 0 | 0 | 15 | 0 | 1 | 1 | 12 | 1 |
| COC(=O)Nc1nc2ccc(Oc3ccc(NC(=O)Nc4cc(C(F)(F)F)ccc4F)cc3)cc2[nH]1.Cl [GW654607] | 10 | 14 | 96.6 | 100 | 0 | 89 | 47 | 0 | 0 | 0 |
| Cl.Cl.NCC(NC(=O)c1cc(-c2cccnc2)c(-c2ccnc3[nH]ccc23)s1)c1ccccc1 (stereo not drawn) [GSK1323434] | 14 | 0 | 0 | 28 | 26 | 29 | 28 | 7 | 2 | 0 |
| O=C(Nc1n[nH]c2nc(-c3ccccc3)ccc12)C1CC1 [SB-708999] | 23 | 36 | 16 | 31 | 34 | 8 | 29 | 12 | 1 | 0 |
| Cc1ccc(Nc2ccnc(Nc3ccc(C)c(F)c3)n2)cc1O.Cl [GW582868] | 0 | 20 | 3 | 96.9 | 0 | 0 | 1 | 0 | 0 | 0 |
| CCn1c(-c2nonc2N)nc2c(-c3ccccc3)ncc(OCCCN)c21.O=C(O)C(F)(F)F.O=C(O)C(F)(F)F [GSK260205] | 0 | 0 | 18 | 98.8 | 0 | 0 | 13 | 0 | 0 | 1 |
| COc1cc(Nc2nccc(N3CCC(NC(=O)Nc4ccc5c(c4)OCO5)C3)n2)cc(OC)c1OC (stereo not drawn) [GSK1379766] | 38 | 31 | 11 | 60 | 0 | 8 | 0 | 0 | 0 | 8 |
| Cn1cc(-c2ccc3c(c2)CCN3C(=O)Cc2cc(F)cc(F)c2F)c2c(N)ncnc21 [GSK2634140] | 0 | 7 | 59 | 98 | 0 | 3 | 10 | 0 | 0 | 82 |
| Cc1cc(-c2ccnc(Nc3cccc(C#N)c3)n2)cc(C)c1O [GSK1440913] | 55 | 43 | 4 | 60 | 0 | 24 | 18 | 27 | 15 | 0 |
